# Assay results as given in PubChem BioAssay (Tox21).
# Inconclusive results are not listed. Entries that show only a call come without a potency. Active and inactive are the calls of the source. The call rests on the fitted dose curve.
# Assay: qHTS assay to identify small molecule agonists of the AP-1 signaling pathway - cell viability counter screen (AID 1159525); further: nearly all actives have a fitted effect of over 55% in size
# Conditions: ME-180 (cervical carcinoma) AP-1-bla cells viability, ATP luminescence, 5 h; series mostly up to 76.8 µM
# Text: National Center for Advancing Translational Sciences [NCATS]
# NIH Chemical Genomics Center [NCGC]
# U.S. Environmental Protection Agency [EPA]
# National Institutes of Environmental Health Sciences [NIEHS]
# National Toxicology Program [NTP]
# U.S. Food and Drug Administration [FDA]
# Activator protein-1 (AP-1), a transcription factor, plays an important role in tumor genesis by regulating genes involved in cell proliferation, differentiation, apoptosis, and angiogenesis. AP-1 activity is induced by a complex network of signaling pathways that involves extracellular signals, such as growth factors. The AP-1 protein complex formed from c-Fos and c-Jun binding to the AP-1 response element results in transcriptional activation of genes containing such elements within their promoter.
# Low molecular weight molecules have been discovered and developed to modulate various components of these signaling pathways, for example, MAP kinase inhibitors. However, many points of pathway modulation remain untested due to the lack of chemical probes making this signaling locus of general interest.
# Using a beta-lactamase reporter-gene under control of the AP-1 response element, a cell-based assay [CellSensor(TM) AP-1-bla ME-180 developed by Invitrogen Corp.] was used to measure EGF-induced signaling. The Tox21 10K library compounds were measured for their ability to positively modulate the action of EC50 EGF on reporter gene activity. Compounds were screened in a 15-pt titration series in 1536-well format. The cytotoxicity of the Tox21 compound library against this cell line was tested in parallel by measuring the intra cellular ATP content in the same wells.
# Tox21 Assay Protocol Summary:
# 2500 cells/5uL in Opti-MEM medium containing 0.5% dialyzed FBS, 0.1 mM NEAA, 1 mM sodium pyruvate and 10 mM HEPES was dispensed into 1536-well black wall/clear bottom plates using a Multidrop dispenser and cells were cultured at 37 degrees Celsius overnight. Next day 23 nL of compounds dissolved in DMSO, positive controls or DMSO were delivered to each well using a pin tool. The plates were incubated at 37 degrees Celsius for 5 hours. 1 uL of LiveBLAzerTM B/G FRET substrate (Solution A+B+C+D) was added to each well using a Flying Reagent Dispenser. After incubated at room temperature for 2.5 hours the plates were measured on an EnVision plate reader at Excitation 405nm, Emission1=460nm and Emission 2=530nm. The %Activity was determined from the ratio of 460nm/530nm.
# After the plates were read for Beta-Lactamase assay on Envision; 3 ul Cell Titer Glo (Promega) was added to measure the cytotoxicity and the plates were then incubated at RT in dark for 30 min. The luminescence was read on ViewLux (Perkin Elmer, Shelton, CT) using 6 sec exposure. ViewLux data was expressed as relative luminescence units.
# For primary data analysis, raw plate reads for each titration point were first normalized relative to […] EGF control (100%) and DMSO only wells (basal, 0%).
# For primary data analysis for viability assay, raw plate reads for each titration point were first normalized Tetra n-octyl ammonium bromide control (-100%) and DMSO (control, 100%).
# Potency means the concentration at half of the fitted maximal effect.
row,SMILES,Potency
1,C=CC(=O)OCC1CC2CC1C1CCC(COC(=O)C=C)C21 (stereo not given),inactive
2,C=COCC(C)C,inactive
3,CCC(OCCCOC)OC(C)=O (stereo not given),inactive
4,CC(=O)OCC[N+](C)(C)C,inactive
5,NC1[C@H]2CN(c3nc4c(cc3F)c(=O)c(C(=O)O)cn4-c3ccc(F)cc3F)C[C@@H]12 (stereo not given in full),inactive
6,Cc1ccco1,inactive
7,CCC(=O)C1CC(C(C)C)CC=C1C (stereo not given),inactive
8,Cc1ccc(OC(=O)c2ccccc2O)cc1,inactive
9,CC(CCC(=O)O)C(=O)O (stereo not given),inactive
10,CC(O)c1ccccc1 (stereo not given),inactive
11,O=c1cc(-c2ccccc2)oc2ccc3ccccc3c12,24.5 µM (active)
12,CCC(=O)OC,inactive
13,C[C@H]1c2cccc(O)c2C(O)=C2C(=O)[C@]3(O)C(O)=C(C(N)=O)C(=O)[C@@H](N(C)C)[C@@H]3[C@@H](O)[C@@H]21,inactive
14,C=CC(C)(CCC=C(C)C)OC(=O)CC(C)C (stereo not given),inactive
15,O=Cc1c2ccccc2c(Cl)c2ccccc12,inactive
16,CC[N+](CC)(CCNC(=O)C(=O)NCC[N+](CC)(CC)Cc1ccccc1Cl)Cc1ccccc1Cl,inactive
17,CC(CC1c2ccccc2CCc2ccccc21)CN(C)C (stereo not given),inactive
18,CC(C)C[C@H](NC(=O)[C@H](CCc1ccccc1)NC(=O)CN1CCOCC1)C(=O)N[C@@H](Cc1ccccc1)C(=O)N[C@@H](CC(C)C)C(=O)[C@@]1(C)CO1,inactive
19,O=C1c2ccccc2C(=O)N1CCc1noc(-c2ccc(CN3CCCCCC3)s2)n1,inactive
20,CC(=O)c1cc2ccccc2s1,inactive

row,SMILES,Potency
1,CO/N=C(/C(=O)N[C@@H]1C(=O)N2C(C(=O)O)=C(COC(N)=O)CS[C@H]12)c1ccco1,inactive
2,COc1cc(C(=O)NC2CCN(C)CC2)ccc1Nc1ncc2c(n1)N(C1CCCC1)CC(F)(F)C(=O)N2C,6.34 µM (active)
3,O=C(O)CCC(=O)C(=O)O,inactive
4,CN(C)CCN1C(=O)c2ccccc2N(C)c2ccccc21,inactive
5,N#CCc1ccc(Cl)cc1Cl,inactive
6,CCC1CO1 (stereo not given),inactive
7,CCn1cc(C(=O)O)c(=O)c2cc(F)c(N3CCNCC3)cc21,inactive
8,O=[N+]([O-])c1cc(C2CCCCC2)c(O)c([N+](=O)[O-])c1,inactive
9,CC(=O)OCC(=O)NCCCOc1cccc(CN2CCCCC2)c1,inactive
10,CC1(C)[C@H](C(=O)O)N2C(=O)C[C@H]2S1(=O)=O,inactive
11,O=[N+]([O-])c1ccc(O/N=C/c2cc(Br)c(O)c(Br)c2)c([N+](=O)[O-])c1,inactive
12,O=C1c2ccccc2C(=O)C1c1nc2ccccc2c(Br)c1O,inactive
13,CC(C)Nc1cccnc1N1CCN(C(=O)c2cc3cc(NS(C)(=O)=O)ccc3[nH]2)CC1,inactive
14,CCCCC(CC)CN (stereo not given),inactive
15,COc1ccccc1Oc1c(NS(=O)(=O)c2ccc(C(C)(C)C)cc2)nc(-c2ncccn2)nc1OCCO,inactive
16,CC(C)(O)c1ccc(CNC(=O)c2cccnc2Oc2ccc3nonc3c2)cc1,inactive
17,Clc1cc(Cl)nc(Cl)n1,inactive
18,CCCCCCCCCCC(=O)O,inactive
19,C=CCc1ccccc1OCC(O)CNC(C)C (stereo not given),inactive
20,O=C1Cc2cc(Cl)ccc2N1,inactive
